According to PubChem BioAssay (EPA / NIEHS):
Where “and” joins values, the source holds several entries; their conditions need not be identical. Equal entries are not always repeated. Some compounds were tested as several samples or in several runs, with calls that do not always agree. Calls of active or inactive are those of the source. Rule for the calls: active = hit-call score of the fitted dose curve at least 0.9, where 1 is the maximum; inactive = score below 0.9.

experiment: BSK_hDFCGF_Proliferation: Cell Proliferation Assessment in the BioMAP Diversity Plus: hDFCGF Assay (AID 2283059); conditions: primary human foreskin fibroblasts;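 note: curves fitted for both rise and fall of signal versus DMSO baseline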
Method: BSK_hDFCGF is a cell-based, multiplexed-readout assay that uses foreskin fibroblast, a human skin primary cell, with measurements taken at 24 hours after chemical dosing in a 96-well plate.BSK_hDFCGF_Proliferation is an assay component measured in the BSK_hDFCGF assay. It measures […] related to cell proliferation using Sulforhodamine staining technology.Data from the assay component BSK_hDFCGF_Proliferation was analyzed into 1 assay endpoint. This assay endpoint, BSK_hDFCGF_Proliferation, was analyzed with bidirectional fitting relative to DMSO as the negative control and baseline of activity. Using a type of viability reporter, measures of total protein for gain or loss-of-signal activity can be used to understand the viability at the cellular-level. Furthermore, this assay endpoint can be referred to as a secondary readout, because this assay has produced multiple assay endpoints where this one serves a viability function. To generalize the intended target to other relatable targets, this assay endpoint is annotated to the cell cycle intended target family, where the subfamily is proliferation.
The levels of cell surface (or secreted, indicated by the prefix "s") biomarker endpoints were measured by ELISA. Overt cytotoxicity to cells in confluent adherent cultures (all systems other than the BT system) was assessed by measuring total protein levels using sulforhodamine B (SRB) staining in parallel cultures at the time of biomarker measurements, indicated as SRB endpoints. For proliferation assays for adherent cell types, individual cell types are cultured at sub-confluence and relative cell numbers quantified by SRB staining at time points optimized for each system (48 h: 3C and CASM3C systems; 72 h: BT and HDF3CGF systems; 96 h: SAg system). SRB was performed by staining cells with 0.1% SRB after fixation with 10% TCA and reading wells at 560 nm.Viability and proliferation of PBMC (T cells) was quantified by Alamar Blue reduction for the SAg and BT systems. For PBMC viability (referred to as PBMC Cytotoxicity within the assay endpoint names), cells were plated (75,000/well in a 96-well plate) and then chemical samples added for 1 h before addition of activators, SEB and TSST-1 (20 ng/mL final concentration each). Cells were incubated for 90 h. Then, Alamar Blue (20 uL/well) (Invitrogen, Cat DAL1100) was added for 6 h, and the plates were read with a fluorescence microplate reader at 546/580 nm (excitation/emission). For PBMC proliferation, cells were plated and activated as above but incubated for only 16 h prior to addition of Alamar Blue. Plates were read after 6 h.

Compound	outcome	AC50
NC(=O)C(F)(F)C(F)(F)C(F)(F)C(F)(F)F	inactive	–
C=CC(=O)OCC(F)(F)C(F)(F)C(F)(F)C(F)(F)C(F)(F)C(F)(F)C(F)(F)F	–	17.5 µM (active) and 46.3 µM (active)
O=C(O)C(F)(F)C(F)(F)F	inactive	–
O=C(O)C=C(C(F)(F)F)C(F)(F)F	inactive	21.9 µM (active)
C=C(C)C(=O)OCC(F)(F)C(F)(F)C(F)(F)F	inactive	–
O=C(CC(=O)C(F)(F)C(F)(F)F)C(F)(F)F	inactive	–
FC(F)(F)C(F)(F)CNCC(F)(F)C(F)(F)F	inactive	–
OCC(F)(F)C(F)(F)C(F)(F)C(F)F	inactive	–
CCCCCCC(C)OC(=O)CCCCC(=O)OC(C)CCCCCC (stereo not given)	inactive	–
C=CC/C=C/C/C=C/C/C=C/C	inactive	–
CC(=O)Nc1ccc(N=Nc2cc(C)ccc2O)cc1	–	20 µM (active)
FC(F)(F)C(F)(F)C(F)(F)C(F)(F)C(F)(F)C(F)(F)CCS	inactive	–
Nc1ccc([N+](=O)[O-])cc1O	–	11.1 µM (active)
C=C(C)C(=O)OCC(F)(F)C(F)(F)C(F)(F)C(F)(F)C(F)(F)C(F)(F)C(F)(F)F	inactive	–
O=P(O)(O)OCCC(F)(F)C(F)(F)C(F)(F)C(F)(F)C(F)(F)C(F)(F)F	inactive	–
O=C(O)C(F)(OC(F)(F)C(F)(OC(F)(F)C(F)(OC(F)(F)C(F)(F)C(F)(F)F)C(F)(F)F)C(F)(F)F)C(F)(F)F (stereo not given)	inactive	–
CCCCCCCCCCCCCCCC[N+](C)(C)Cc1ccccc1	–	0.59 µM (active)
O=C(O)C(F)(F)C(F)(F)OC(F)(F)F	inactive	–
CCO[Si](CCC(F)(F)C(F)(F)C(F)(F)C(F)(F)C(F)(F)C(F)(F)F)(OCC)OCC	inactive	–

Compound	outcome	AC50
CCN(CC)c1ccc2c(C)cc(=O)oc2c1	–	24 µM (active)
FC(F)(F)C(F)(F)C(F)(F)C(F)(F)C(F)(F)C(F)(F)C(F)(F)I	inactive	2.64 µM (active)
CS(C)(=O)=O	inactive	–
FC(F)(Br)C(F)(F)C(F)(F)C(F)(F)C(F)(F)C(F)(F)Br	inactive	–
FC(F)(F)C(F)(F)C(F)(F)C(F)(F)CCI	inactive	–
OCC(F)(F)C(F)(F)C(F)(F)C(F)(F)C(F)(F)C(F)(F)F	–	56.1 µM (active) and 54.4 µM (active)
CC(C)(C)C(=O)CC(=O)C(F)(F)C(F)(F)C(F)(F)F	inactive	–
OCCCC(F)(F)C(F)(F)C(F)(F)F	inactive	–
FC1CC(F)(F)C(F)(F)C1(F)F (stereo not given)	inactive	–
CC(CCl)OP(=O)(OC(C)CCl)OC(C)CCl (stereo not given)	inactive	–
FC(F)(F)C(F)(F)C(F)(F)C(F)(F)C(F)(F)C(F)(F)C(F)(F)C(F)(F)F	inactive	–
O[Si](c1ccccc1)(c1ccccc1)c1ccccc1	–	20 µM (active)
COC(=O)CCC(F)(F)C(F)(F)C(F)(F)C(F)(F)F	inactive	–
C=CC(=O)OCC(F)(F)C(F)(F)C(F)(F)C(F)(F)COC(=O)C=C	–	2.13 µM (active) and 1.2 µM (active)
FC(F)(I)C(F)(F)C(F)(F)C(F)(F)I	–	48.7 µM (active) and 45.5 µM (active) and 43.3 µM (active)
O=C(O)C(F)(F)C(F)(F)C(F)(F)C(F)(F)C(F)(F)C(F)(F)C(F)(F)C(F)(F)C(F)(F)C(F)F	–	15.8 µM (active) and 18.9 µM (active)
FC(F)(F)C(F)(F)C(F)(F)C(F)(F)C(F)(F)CCI	–	32.1 µM (active) and 31.2 µM (active)
FC(F)(F)C(F)(F)C(F)(F)N(C(F)(F)C(F)(F)C(F)(F)F)C(F)(F)C(F)(F)C(F)(F)F	inactive	–
Cc1ccc(S(=O)(=O)OCC(F)(F)C(F)(F)C(F)(F)C(F)(F)C(F)(F)C(F)F)cc1	inactive	–
